Source: PubChem BioAssay (NCATS)
Records with an inconclusive call do not appear. A number with no mark means an inactive call. Activity calls are given as the source filed them. Calls come from the whole dose curve; as a rule, active = well fitted inhibition curve with a large enough effect; inconclusive = small, poorly fitted or top-dose-only effect; inactive = no such curve, though single readings can be large or run the other way.

The molecules below were run against Chromobox protein homolog 1 (Homo sapiens) (UniProt P83916) (assay: qHTS Validation Assay for Inhibitors of HP1-beta Chromodomain Interactions with Methylated Histone Tails (AID 488953; note: nearly all actives have a fitted effect of over 50% in size)). Conditions: HP1-beta chromodomain / methylated histone peptide binding assay; series mostly up to 114 µM; activity change, negative = inhibition: at the top concentration.
From the text: As our understanding of epigenetics expands, it is becoming clear that players in this field are potential targets for drug development. This area of epigenetic therapy has established applications for the treatment of cancer and neurological diseases. We have been involved in this field for a number of years and have performed high-throughput screens to identify the first small molecule inhibitors of protein methyltransferases. These methyltransferases target multiple substrates, and thus regulate many arms of an epigenetic pathway. The methylation of different substrates often generates docking sites for effector proteins that harbor binding domains (chromo, tudor, PHD, MBT and ANK repeats).
It has been proposed that the binding sites generated for different proteins by these post-translational modifcations mediate downstream effects on chromatin. Consistent with this theory, di- and tri-methylation of histone H3K9 facilitates the binding of heterochromatin protein HP1. The HP1 protein harbors a chromodomain that is responsible for the methyl-dependent interaction between HP1 and lysine 9 of histone H3. HP1 was first described in flies as a heterochromatin associated protein that can regulate gene silencing. It harbors a chromodomain that binds H3K9me3. In addition, it harbors a chromoshadow domain that interacts with a large number of proteins that are involved in heterochromatin formation and gene repression. There are three highly related HP1 isoforms. All three variants are associated with pericentric heterochromatin and it is not clear whether they have specific or redundant functions. MPP8 is also involved in the repression of gene in euchromatic regions (unpublished data) and like HP1 its chromodomain binds H3K9me3. MPP8 harbors an ankyrin repeat region that is likely involved in binding and recruiting interacting proteins with transcriptional repressive function, much like the chromoshadow domain of HP1 does.
We hypothesize that by inhibiting specific protein-protein interactions we will be able to develop compounds that block a single arm of an epigenetic pathway. The specificity attained by blocking a single protein-protein interaction will be far greater than that attained by blocking the enzyme that regulates one of many interactions.
Low-affinity protein-protein interactions (Kd in the single- to double-digit micromolar range) such as those discussed here have been very difficult to assay by traditional techniques such as fluorescence polarization or fluorescence resonance energy transfer. We have developed a sensitive chemiluminescence-based assay (Quinn, et al. 2009), which serves as the starting point for this project.
The following is a validation assay to identify lead compounds that can block methyl-dependent protein-protein interactions (specifically HP1-beta), which can be used as probes to analyze these methyl-driven interactions and perhaps even developed into targeted epigenetic therapies.
Assay Provider: Mark T. Bedford, MD Anderson
Screening Center PI: Austin, C.P.
Screening Center: NIH Chemical Genomics Center [NCGC]
To each well, 2 uL of HP1-beta protein (final 50 nM) and 1 uL biotinylated histone peptide trimethylated at Lys9 [b-H3(1-18)K9me3] (final 50 nM) was added in 1x PBS buffer, pH 7.4, containing 0.01% Tween-20 using a nanoliter dispenser. Formation of a protein-peptide complex proceeded at room temperature for 30 min. A Kalypsys pin-tool was employed to transfer 23 nL of library compound solution in DMSO to each well. Aurintricarboxylic acid (ATA) was used as an intraplate control with a 12-point titration in duplicate. Following a 30 min incubation of the protein-peptide complex with compounds at room temperature, a mixture of 40 ug/mL each streptavidin-coated donor and nickel chelate acceptor AlphaScreen beads (final 10 ug/mL) was added in a 1 uL dispense for a final volume of 4 uL. Plates were incubated protected from the light for 30 min at room temperature. […]
% is set by controls: 0 for no effect and ±100 for the full control effect; potency is the fitted concentration of half-maximal effect.

Sequence of Chromobox protein homolog 1 (Homo sapiens) (P83916 whole entry, looked up): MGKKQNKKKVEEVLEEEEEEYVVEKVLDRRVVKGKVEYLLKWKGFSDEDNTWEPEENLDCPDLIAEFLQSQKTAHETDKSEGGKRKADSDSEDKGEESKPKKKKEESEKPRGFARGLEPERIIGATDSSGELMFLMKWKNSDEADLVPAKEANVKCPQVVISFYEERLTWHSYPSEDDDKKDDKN

Q: With N#Cc1cc2nc(O)c(O)nc2cc1[N+](=O)[O-] as the molecule, how does the “activity change, negative = inhibition” value read?
A: Its value is 6.69%.

Q: How did the “activity change, negative = inhibition” value turn out when COc1ccc(CCN(C)CCc2ccc(OC)c(OC)c2)cc1OC was run?
A: Its value is -9.4%.

Q: With COc1ccc2c(c1)c(CC(=O)O)c(C)n2C(=O)c1ccccc1 as the molecule, how does the “activity change, negative = inhibition” value read?
A: The value was -2.16%.

Q: Which “activity change, negative = inhibition” value does the source give for COc1cccc(OC)c1OCCNCC1CSc2ccccc2O1 (stereo not given) here?
A: Its value is 46.9% [at 57.1 µM].

Q: Which “activity change, negative = inhibition” value does the source give for NC(=O)CNCCC(c1ccccc1)c1ccccc1 here?
A: The value was -5.69%.

Q: For CC(C)NC[C@H](O)COc1ccc(CC(N)=O)cc1, which “activity change, negative = inhibition” value is on record?
A: Its value is -1.37%.

Q: CCCCC[C@H](CC(=O)NO)C(=O)N[C@H](C(=O)N1CCC[C@H]1CO)C(C)C was tested. Which “activity change, negative = inhibition” value did it give?
A: The value was -3.45%.

Q: With CC(=O)NCCc1c[nH]c2ccc(O)cc12 as the molecule, how does the “activity change, negative = inhibition” value read?
A: Its value is -1.21%.

Q: With Cc1nc2n(c(=O)c1CCN1CCC(c3noc4cc(F)ccc34)CC1)CCCC2O (stereo not given) as the molecule, how does the “activity change, negative = inhibition” value read?
A: The value was -12.1%.

Q: Nn1nnc2ccccc21 was tested. Which “activity change, negative = inhibition” value did it give?
A: The value was -5.09%.

Q: For CC[n+]1c(/C=C/C=C2/N(C)c3ccccc3C2(C)C)sc2ccccc21, which Potency is on record?
A: The Potency was 25.1 µM (active).

Q: How did the “activity change, negative = inhibition” value turn out when Nc1ccc(N2C(=O)c3ccccc3C2=O)c(Cl)c1 was run?
A: The value was 20.3%.

Q: Which “activity change, negative = inhibition” value does the source give for Nc1ncnc2c1nc(Sc1ccc(Cl)cc1)n2[C@H]1OC2COP(=O)(O)O[C@@H]2C1O (stereo not given in full) here?
A: The value was 1.82%.

Q: How did the “activity change, negative = inhibition” value turn out when NC/C=C\C(=O)O was run?
A: Its value is -4.72%.

Q: For Cc1cccc(C)c1OCC(N)C(C)C (stereo not given), which “activity change, negative = inhibition” value is on record?
A: The value was -4.18%.

Q: For C=CCNc1ncnc2ccc(Br)cc12, which “activity change, negative = inhibition” value is on record?
A: The value was 14.3%.

Q: Nc1nc2c(nc(Br)n2C2OC3COP(=O)(O)O[C@@H]3C2O)c(=O)[nH]1 (stereo not given in full) was tested. Which “activity change, negative = inhibition” value did it give?
A: Its value is 1.79%.

Q: For CCCn1c(=O)c2c(ncn2C)n(CCC)c1=O, which “activity change, negative = inhibition” value is on record?
A: The value was -5.22%.

Q: For N[C@@H](CS(=O)O)C(=O)O, which “activity change, negative = inhibition” value is on record?
A: Its value is -14.3%.

Q: How did the Potency turn out when COc1ccc(NC(=O)c2ccc(-c3ccc(-c4noc(C)n4)cc3C)cc2)cc1N1CCN(C)CC1 was run?
A: The Potency was 31.6 µM (active).

Q: How did the “activity change, negative = inhibition” value turn out when NC1C=CC=C(C(=O)O)C1 (stereo not given) was run?
A: Its value is 3.38%.

Q: With CCCc1c(OCCCOc2ccc(OCC(=O)O)cc2)ccc(C(C)=O)c1O as the molecule, how does the “activity change, negative = inhibition” value read?
A: The value was -11.1%.

Q: How did the “activity change, negative = inhibition” value turn out when N[C@H](C(=O)O)[C@H](O)C(=O)O was run?
A: The value was -6.39%.

Q: How did the “activity change, negative = inhibition” value turn out when CC(C)NC[C@H](O)COc1cccc2ccccc12 was run?
A: Its value is 15.8%.

Q: How did the “activity change, negative = inhibition” value turn out when NC1(C(=O)O)CCc2cc(C(=O)O)ccc21 (stereo not given) was run?
A: Its value is -7.27%.

Q: How did the “activity change, negative = inhibition” value turn out when COc1cc([C@@H]2c3cc4c(cc3[C@H](O)C3COC(=O)[C@@H]32)OCO4)cc(OC)c1OC (stereo not given in full) was run?
A: The value was 8.19%.

Q: CC(N)(C(=O)O)c1ccc(C(=O)O)cc1 (stereo not given) was tested. Which “activity change, negative = inhibition” value did it give?
A: The value was -8.02%.

Q: COc1ccc(-c2cc3ncc(C)n3c(Nc3ncccc3C(N)=O)n2)cc1OC was tested. Which “activity change, negative = inhibition” value did it give?
A: Its value is 4.74%.

Q: CCCCCC(O)CCCC(=O)O (stereo not given) was tested. Which “activity change, negative = inhibition” value did it give?
A: Its value is 53.9% [at 57.1 µM].

Q: Which “activity change, negative = inhibition” value does the source give for COc1ccc(-c2ccc(N)[n+](CCCC(=O)O)n2)cc1 here?
A: Its value is 8.94%.

Q: For NCCCCN, which “activity change, negative = inhibition” value is on record?
A: Its value is -4.48%.

Q: How did the “activity change, negative = inhibition” value turn out when Cn1c(=O)[nH]c2ncn(C)c2c1=O was run?
A: Its value is -0.712%.

Q: With O=S(=O)(c1cccc2c(Cl)cccc12)N1CCCNCC1 as the molecule, how does the “activity change, negative = inhibition” value read?
A: Its value is 0.108%.

Q: With CSC(N)=NCCC[C@H](N)C(=O)O as the molecule, how does the “activity change, negative = inhibition” value read?
A: The value was -5.33%.

Q: CN(C)C(=O)/N=N/C(=O)N(C)C was tested. Which Potency did it give?
A: The Potency was 20 µM (active).

Q: How did the Potency turn out when C[C@H](NC(=O)/C(C#N)=C/c1ccc(O)c(O)c1)c1ccccc1 was run?
A: Its Potency is 31.6 µM (active).

Q: CC(O)C(O)[C@H]1CNc2nc(N)[nH]c(=O)c2N1 (stereo not given in full) was tested. Which “activity change, negative = inhibition” value did it give?
A: The value was 0.532%.

Q: With O=C(c1ccc2c(c1)OCCO2)N1CCCCC1 as the molecule, how does the “activity change, negative = inhibition” value read?
A: Its value is 19.2%.

Q: For C=C1C[C@@]23CC[C@H]4[C@@](C)(CCC[C@@]4(C)C(=O)O)[C@@H]2CC[C@]1(O)C3, which “activity change, negative = inhibition” value is on record?
A: Its value is 3.56%.

Q: Which “activity change, negative = inhibition” value does the source give for O=C(O)Cc1ccc(O)c(O)c1 here?
A: Its value is -7.79%.
